# Pf Dd2 growth = qHTS Primary assay for Inhibitors of Plasmodium falciparum Dd2 growth in vitro; Potency, µM (titrated, usually from 28.9 µM), actives largely listed as inhibitors; P. falciparum Dd2 growth, SYBR Green, 72 h; 120,000 tested, 4.3% active; active = well fitted inhibition curve with a large enough effect; note: nearly all actives have a fitted effect of over 65% in size
#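 Infected erythrocytes (Dd2, 0.3% parasitemia, 2.5% hematocrit final) are added to compound in RPMI-1640/Albumax II medium, grown 72 h at 37C in low oxygen, then lysed with saponin/Triton-X containing SYBR Green and read by fluorescence.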
# A number is an active result; . = inactive. Many of the other results were omitted from the sample, so hits are more common in it than they were.
SMILES,Pf Dd2 growth
Cc1nn(C(=O)CCCC(=O)N2CCC(c3nc(C4CCOCC4)no3)CC2)c2ccccc12,.
CN1CCN(Cc2nc(C3(O)CCN(C4CCCC4)CC3)cs2)CC1,.
Cc1ccccc1CN1CC2(COCC1=O)CN(c1ccccc1)C2,.
CC(C)CCC(=O)NC1CCN(c2cn[nH]c(=O)c2)CC1,.
O=C(c1ccc(F)cc1)N1CCN(c2nnc3ccccn23)CC1,.
O=C(NCCCn1ccnn1)C1CCCN(C2CCCC2)C1 (stereo not given),.
O=C(Cn1cccc1-c1nc(-c2ccccc2)no1)Nc1ccccc1Cl,.
Cc1ccc(-c2noc([C@@H]3Cc4nc[nH]c4CN3Cc3ccccc3)n2)cc1,10µM
COc1ccccc1Nc1nn2c(=O)c3ccc(C(=O)Nc4ccc(F)cc4)cc3nc2s1,.
CC1CN(C(=O)N2CCC(C(=O)NCc3cccs3)CC2)c2cc(Cl)ccc2O1 (stereo not given),.
CCOCC(=O)NCCc1noc(-c2ccccc2)n1,.
COc1ccc(-c2nc(CSCC(=O)N3CCN(c4ccccc4F)CC3)c(C)o2)cc1,6.3µM
COc1ccc(C(=O)NC[C@H]2C[C@@H]3CCN2C[C@@H]3c2cc(-c3ccc(N(C)C)cc3)nc(C)n2)cc1,.
CCC1CN(C(=O)N2CCC(C(=O)NCCN(CC)CC)CC2)c2cc(C)ccc2O1 (stereo not given),.
CC(C)=CCC1(CO)CCCN(Cc2[nH]c3ccc(F)cc3c2C)C1 (stereo not given),2.24µM
c1ccc(-c2nc3ncccc3[nH]2)nc1,.
CCOC(=O)c1c(C)[nH]c(CCC(=O)NCc2ccc(F)cc2)c1C,.
CS(=O)(=O)NC[C@H]1C[C@@H]2CCN1C[C@@H]2CN1CCc2ccccc2C1,.
O=C1OCCCN1C1CCN(S(=O)(=O)c2cccs2)CC1,.
CCc1c(C)sc2c1CCN(Cc1ccccc1)C2c1ccccc1 (stereo not given),4.47µM
Cc1cccc(C)c1OCc1nc2c3c(-c4ccccc4)c(-c4ccccc4)oc3ncn2n1,.
CCOC(=O)c1noc2ncnc(Nc3cccc(C(F)(F)F)c3)c12,.
COCCn1ccc2c(C3=CCOCC3)nc(-c3cccc(CO)c3)cc21,.
O=C(CSc1nc2c([nH]c3ccccc32)c(=O)n1-c1ccc(Cl)cc1)NC1CCCCC1,13µM
CCNC(=O)Nc1ccc([C@@H](O)[C@H]2COCC(=O)N2CCOCC)cc1,.
SMILES,Pf Dd2 growth
Cc1ccc(C(=O)N2CCCn3ccnc3C2C(C)C)c(=O)[nH]1 (stereo not given),.
Cc1nc(-c2ccc(N(C)C)cc2)cc([C@H]2CN3CC[C@H]2C[C@@H]3COC(=O)Nc2ccc(C(C)C)cc2)n1,3.98µM
Cc1ccc(C#N)c(N2CCN(C3CCCC3)C(CCO)C2)n1 (stereo not given),.
Cc1cc2c(c3oc(=O)c4ccccc4c13)CN(Cc1ccc(F)cc1)CO2,0.794µM
CN(C)C(=O)c1cc2cccnn2n1,.
Cc1ccc(-n2nc(C(=O)N3CCN(c4cc(Cl)ccc4C)CC3)c3c4ccccc4n(C)c3c2=O)cc1,.
Cc1oc(C(O)c2ccccc2F)nc1C(=O)Nc1ccccc1C(N)=O (stereo not given),.
CC(=O)N1c2ccc(S(=O)(=O)NCC3CCC(C(=O)Nc4ccc(F)cc4)CC3)cc2CC1C (stereo not given),.
O=C(Cc1ccc(N2CCNC2=O)cc1)N1CCC2(CC1)[C@H](O)C[C@@H]2O,.
COc1ccc(Cl)cc1C(=O)N1C[C@@H](CO)[C@H](c2ccccn2)C1,.
CCN1CC(C(=O)NCc2csc(-c3ncccn3)n2)CCC1=O (stereo not given),.
O=C(CSc1nc(-c2cccc(F)c2)[nH]c1-c1ccccc1)Nc1ccc2c(c1)OCCO2,11µM
COc1ccc(C(=O)N2CC[C@H]3COC(=O)N3c3cc(C)ccc3C2)cc1,.
C=CCCC(CN1CCSCC1)Oc1nc(OC)cc(OC)n1 (stereo not given),.
O=C(C[C@@H]1CCNC[C@@H]1Cc1cc(CC2CCCCC2)on1)NCc1ccco1,.
Cc1ccc(-c2noc([C@@H]3Cc4nc[nH]c4CN3Cc3ccc(N(C)C)cc3)n2)cc1,.
O=c1c2[nH]c3ccccc3c2nc(SCc2ccccc2F)n1-c1ccc(F)cc1,.
C=CCCC(CN1CCCC1)Oc1cc(N2CCOCC2)ncn1 (stereo not given),.
CC(C(=O)NCc1cccc(F)c1)C1CCOCC1 (stereo not given),.
Cc1nc(CN2CCOC3(CCN(Cc4ccccc4Cl)CC3)C2=O)cs1,.
COCCNC(=O)C(NC(=O)c1ccc(OC)cc1)C1CCN(C(=O)c2cccc(C)c2)CC1 (stereo not given),.
COCCNC(=O)c1ccc2c(c1)C1(CCN(C)C1)CN2Cc1csc(C)n1 (stereo not given),.
